For experiment [1], the target named is Estrogen receptor beta (Homo sapiens) (UniProt Q92731). The experiment can be described thus: qHTS assay to identify small molecule agonists of the estrogen receptor beta (ER-beta) signaling pathway (AID 1259377; active means well fitted activation curve with a large enough effect in the signal ratio in the repeat runs, not every such curve was filed as active; the % refers to the signal ratio). The essentials:
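Reporter cells (HEK293T, ER-beta-UAS-bla) receive compounds or DMSO after a 6 hr pre-incubation. They then incubate 16 hr at 37C/5% CO2, and fluorescence from LiveBLAzer B/G substrate is measured after 2 hours at room temperature.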

Experiment [2] shares this target. The experiment can be described thus: qHTS assay to identify small molecule antagonists of the estrogen receptor beta (ER-beta) signaling pathway (AID 1259378; active means well fitted inhibition curve with a large enough effect in the signal ratio in the repeat runs, not every such curve was filed as active; the % refers to the signal ratio; further: potency means the concentration at half of the fitted maximal effect). The essentials:
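ER-beta-UAS-bla HEK293T cells in 2% charcoal-stripped FBS medium treated with compound plus 1nM final 17-beta-estradiol for 16 hr at 37C. Beta-lactamase reporter read by FRET substrate fluorescence after 2 hours at room temperature.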
In general terms: Quantitative high-throughput screening tests each substance at several concentrations.

Experiment [3] in a line: qHTS assay to identify small molecule agonists of the androgen receptor (AR) signaling pathway in the presence of an antagonist - cell viability counter screen (AID 1259379). Further: nearly all actives have a fitted effect of over 25% in size. Further: potency means the concentration at half of the fitted maximal effect. The essentials:
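MDA-kb2 viability measured by CellTiter-Fluor fluorescence in the same wells as the luciferase signal; nilutamide 3.0uM final; 15-point compound titration; 16 hr at 37C.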

Experiment [4] is described as follows: qHTS assay to identify small molecule agonists of the estrogen receptor beta (ER-beta) signaling pathway - cell viability counter screen (AID 1259380). Further: nearly all actives have a fitted effect of over 30% in size. Further: potency means the concentration at half of the fitted maximal effect. The essentials:
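Measured: luminescence from CellTiter-Glo after 30 min at room temperature, added to wells already read for the LiveBLAzer FRET reporter (2 hr substrate); ER-beta-UAS-bla HEK293T cells had 16 hr compound treatment at 37C, 5% CO2.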

Experiment [5] in a line: qHTS assay to identify small molecule agonists or antagonists of the thyroid stimulating hormone receptor (TSHR) signaling pathway - wild type cell line counter screen (AID 1259384; calls by dose curve). The gist of the method: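 Wild-type Hek293 cells, 800/well, 18 h at 37C, then compound with Ro20-1724 for 30 min RT. cAMP by HTRF (cAMP-d2/anti-cAMP cryptate), 1 h RT, fluorescence read. 15 concentrations, triplicates.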

Experiment [6] concerns the target Thyrotropin receptor (Homo sapiens) (UniProt P16473). The experiment can be described thus: qHTS assay to identify small molecule antagonists of the thyroid stimulating hormone receptor (TSHR) signaling pathway (AID 1259385; calls by dose curve; further: nearly all actives have a fitted effect of over 20% in size). The essentials: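 TSHR-HEK293 cells (800/well) plated 18 h, then compounds with Ro20-1724 and TSH at 1.5 ng/mL final, 30 min at room temperature. cAMP quantified by HTRF (cAMP-d2/anti-cAMP-cryptate, 1 h); 15 concentrations in triplicate.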

Experiment [7] addresses Progesterone receptor (Homo sapiens) (UniProt P06401). The experiment can be described thus: qHTS assay to identify small molecule agonists of the progesterone receptor (PR) signaling pathway (AID 1346784; calls by dose curve; further: nearly all actives have a fitted effect of over 30% in size). The essentials: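 Reporter assay, GripTite PR-UAS-bla HEK 293T cells: 16 hr exposure to DMSO-dissolved compounds at 37C, 5% CO2, in steroid-depleted (2% charcoal-stripped FBS) medium; beta-lactamase measured by FRET fluorescence.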

Experiment [8] has the same target. The experiment can be described thus: qHTS assay to identify small molecule antagonists of the progesterone receptor (PR) signaling pathway (AID 1346795; active means well fitted inhibition curve with a large enough effect in the signal ratio in the repeat runs, not every such curve was filed as active; the % refers to the signal ratio; further: potency means the concentration at half of the fitted maximal effect). The essentials:
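Stimulus R5020 at 1 nM final; cells HEK293T PR-UAS-bla; medium with 2% charcoal-stripped FBS; compound exposure 16 hr at 37C, 5% CO2; detection by FRET beta-lactamase substrate, 2 hr, room temperature.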

Experiment [9] is described as follows: qHTS assay to identify small molecule antagonists of the progesterone receptor (PR) signaling pathway - cell viability counter screen (AID 1346798). Further: series mostly up to about 92 µM; nearly all actives have a fitted effect of over 50% in size. The gist of the method:
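In the same plates used for the beta-lactamase readout, cell viability of compound- and R5020-treated PR-UAS-bla HEK293T cells (16 hr, 37C) was assessed by CellTiter-Glo luminescence.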

Experiment [10] is described as follows: qHTS assay to identify small molecule agonists of the progesterone receptor (PR) signaling pathway - cell viability counter screen (AID 1346799; calls by dose curve; further: nearly all actives have a fitted effect of over 45% in size). The essentials:
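Multiplexed viability read: CellTiter-Glo luminescence, 30 min RT, following LiveBLAzer FRET measurement on PR-UAS-bla HEK293T cells exposed to compounds 16 hr.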

Experiment [11] can be described thus: qHTS assay to identify small molecule antagonists of the TGF-beta/Smad signaling pathway - cell viability counter screen (AID 1346824). Further: nearly all actives have a fitted effect of over 50% in size. The essentials: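 SBE-bla HEK 293T cells, incubated overnight, then compound plus 0.25 ng/mL TGF-beta1 (stock added) for 5 hr at 37 C. Viability was read in the same wells by CellTiter-Glo luminescence after 30 min at room temperature.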

A short description of experiment [12]: qHTS assay to identify small molecule agonists of the TGF-beta/Smad signaling pathway - cell viability counter screen (AID 1346829). Further: top concentration of the series differs between compounds; nearly all actives have a fitted effect of over 45% in size. The essentials:
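Compound-treated SBE-bla HEK 293T cells (5 hr, 37 C) were assessed for viability with CellTiter-Glo in parallel with the reporter read.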

The nature of experiment [13]: qHTS assay to identify small molecule agonists of the TGF-beta/Smad signaling pathway (AID 1346859; active means well fitted activation curve with a large enough effect in the signal ratio in the repeat runs, not every such curve was filed as active; the % refers to the signal ratio; further: series mostly up to about 77 µM). The gist of the method:
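Screening used HEK 293T SBE-bla cells at 4,000/well. Test agents: 5 hr, 37 C. Detection: FRET substrate, 2 hr RT, then excitation 405 nm with emissions at 460 and 530 nm.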

For experiment [14], the target named is Thyrotropin-releasing hormone receptor (Homo sapiens) (UniProt P34981). The experiment can be described thus: qHTS assay to identify small molecule antagonists of the thyrotropin-releasing hormone receptor (TRHR) signaling pathway (AID 1346877; active means well fitted inhibition curve with a large enough effect in the repeat runs, not every such curve was filed as active; further: series mostly up to about 51 µM). The gist of the method: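 Overnight-plated (18 h, 37 °C) HEK293 cells expressing TRHR were dye-loaded 2 h, treated with compound, then stimulated with TRH at 1 nM final. Fluorescence intensity was captured every second for 3 min.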

Experiment [15] has the same target. The experiment can be described thus: qHTS assay to identify small molecule agonists of the thyrotropin-releasing hormone receptor (TRHR) signaling pathway (AID 1346891; calls by dose curve; further: series mostly up to about 58 µM). The essentials: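 Readout was intracellular calcium fluorescence in TRHR-Hek293 cells. Cells were incubated 18 h, dye-loaded 2 h at 37 °C, and treated with compound in agonist mode.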
Experiment [16] in a line: Human pregnane X receptor (PXR) small molecule agonists, qHTS cell viability counter screen (AID 1346977). Further: nearly all actives have a fitted effect of over 50% in size. The gist of the method: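 In each well, the PXR reporter HepG2 line was checked for viability: CellTiter-Fluor reagent added 23hr post-dosing, fluorescence read after 1hr incubation at 37C.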
The target in experiment [17] is Estrogen receptor (Homo sapiens) (UniProt P03372). The experiment can be described thus: qHTS assay to identify small molecule agonists of the estrogen receptor alpha (ER-alpha) signaling pathway in the presence of an antagonist (AID 1259383; calls by dose curve; further: top concentration of the series differs between compounds; nearly all actives have a fitted effect of over 15% in size). The gist of the method:
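Quantitative HTS confirmation: compounds titrated at 15 concentrations onto estrogen-deprived VM7Luc4E2 cells carrying a four-ERE luciferase construct, with ICI-182,780 present at 10.0nM final. Signal is luminescence after 22hr exposure.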

The nature of experiment [18]: qHTS assay to identify small molecule agonists of the estrogen receptor alpha (ER-alpha) signaling pathway in the presence of an antagonist - cell viability counter screen (AID 1259386).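 Further: series mostly up to about 92 µM; cells exposed to compounds for 22 h at 37 °C before the viability read; nearly all actives have a fitted effect of over 30% in size.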 The gist of the method:
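The test measures whether compounds kill ER-alpha reporter cells (VM7Luc4E2) under antagonist co-treatment (ICI-182,780, 10.0nM). Fluorescence from CellTiter-Fluor is read after a 22hr exposure.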

The nature of experiment [19]: qHTS assay to identify small molecule antagonists of the estrogen receptor beta (ER-beta) signaling pathway - cell viability counter screen (AID 1259382). Further: series mostly up to about 92 µM; nearly all actives have a fitted effect of over 55% in size. The gist of the method: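 Readout: luminescence, CellTiter-Glo, same wells as bla assay. System: ER-beta-UAS-bla GripTite HEK293T, 2% charcoal-stripped FBS. Exposure: compounds plus 1nM 17-beta-estradiol, 16 hr, 37C.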

The target in experiment [20] is Androgen receptor (Homo sapiens) (UniProt P10275). The experiment can be described thus: qHTS assay to identify small molecule agonists of the androgen receptor (AR) signaling pathway in the presence of an antagonist (AID 1259381; calls by dose curve; further: nearly all actives have a fitted effect of over 15% in size). The gist of the method:
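Luminescent ONE-Glo read, 30min at room temperature, follows 16hr compound exposure (15 concentrations) of MDA-kb2 cells at 37C, 0% CO2, with nilutamide added at 3.0uM final.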

Where “and” joins values, the source holds several entries; their conditions need not be identical. Identical values can stand only once. Results filed as inconclusive are left out. Calls of active or inactive are those of the source. Unless noted, the call rests on the fitted dose curve; in most records, active means well fitted curve in the direction sought with a large enough effect in the repeat runs; inconclusive means weak or mixed curves; inactive means no such curve, though single readings can be large; an effect the other way counts as inactive or inconclusive.

Sequence of Progesterone receptor (Homo sapiens) (P06401 whole entry, looked up): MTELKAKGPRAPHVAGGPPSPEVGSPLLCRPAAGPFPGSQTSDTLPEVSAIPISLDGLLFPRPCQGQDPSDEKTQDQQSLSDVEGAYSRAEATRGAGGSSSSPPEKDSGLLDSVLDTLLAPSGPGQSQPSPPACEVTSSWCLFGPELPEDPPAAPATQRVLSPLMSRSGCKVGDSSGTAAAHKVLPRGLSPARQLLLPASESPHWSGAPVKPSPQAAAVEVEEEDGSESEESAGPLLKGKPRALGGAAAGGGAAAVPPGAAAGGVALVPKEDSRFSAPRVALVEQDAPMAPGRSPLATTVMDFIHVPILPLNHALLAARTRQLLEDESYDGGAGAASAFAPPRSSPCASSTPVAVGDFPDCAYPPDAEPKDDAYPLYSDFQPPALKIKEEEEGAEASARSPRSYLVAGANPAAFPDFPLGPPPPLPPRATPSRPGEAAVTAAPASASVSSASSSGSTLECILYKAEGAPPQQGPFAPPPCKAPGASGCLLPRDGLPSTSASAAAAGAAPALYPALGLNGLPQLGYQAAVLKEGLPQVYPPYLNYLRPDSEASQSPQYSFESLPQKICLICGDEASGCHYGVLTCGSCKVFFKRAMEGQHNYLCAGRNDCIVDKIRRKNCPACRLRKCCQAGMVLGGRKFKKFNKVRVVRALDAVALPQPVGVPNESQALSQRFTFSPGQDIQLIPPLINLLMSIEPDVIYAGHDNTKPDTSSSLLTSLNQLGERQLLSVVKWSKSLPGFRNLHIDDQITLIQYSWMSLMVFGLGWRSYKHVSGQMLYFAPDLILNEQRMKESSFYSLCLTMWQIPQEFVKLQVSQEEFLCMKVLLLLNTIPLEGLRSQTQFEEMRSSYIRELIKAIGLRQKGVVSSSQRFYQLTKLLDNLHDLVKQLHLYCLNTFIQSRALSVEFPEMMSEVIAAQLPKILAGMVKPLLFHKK
Sequence of Estrogen receptor (Homo sapiens) (P03372 whole entry, looked up): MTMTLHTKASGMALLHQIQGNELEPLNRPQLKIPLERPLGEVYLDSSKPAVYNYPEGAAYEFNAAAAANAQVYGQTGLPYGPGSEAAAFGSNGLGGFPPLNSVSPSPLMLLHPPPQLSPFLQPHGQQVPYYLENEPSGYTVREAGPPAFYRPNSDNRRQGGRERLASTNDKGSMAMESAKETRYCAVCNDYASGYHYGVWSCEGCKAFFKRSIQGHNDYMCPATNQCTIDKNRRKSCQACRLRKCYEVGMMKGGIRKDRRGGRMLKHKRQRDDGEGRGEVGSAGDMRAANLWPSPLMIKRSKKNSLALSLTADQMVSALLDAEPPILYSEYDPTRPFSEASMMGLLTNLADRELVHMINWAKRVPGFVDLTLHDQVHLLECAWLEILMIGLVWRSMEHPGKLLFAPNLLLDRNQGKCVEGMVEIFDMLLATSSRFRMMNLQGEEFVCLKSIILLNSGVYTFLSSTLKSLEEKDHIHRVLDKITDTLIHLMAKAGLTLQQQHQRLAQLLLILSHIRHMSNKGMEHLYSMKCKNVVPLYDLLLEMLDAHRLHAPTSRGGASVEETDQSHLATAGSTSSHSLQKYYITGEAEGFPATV
Sequence of Estrogen receptor beta (Homo sapiens) (Q92731 whole entry, looked up): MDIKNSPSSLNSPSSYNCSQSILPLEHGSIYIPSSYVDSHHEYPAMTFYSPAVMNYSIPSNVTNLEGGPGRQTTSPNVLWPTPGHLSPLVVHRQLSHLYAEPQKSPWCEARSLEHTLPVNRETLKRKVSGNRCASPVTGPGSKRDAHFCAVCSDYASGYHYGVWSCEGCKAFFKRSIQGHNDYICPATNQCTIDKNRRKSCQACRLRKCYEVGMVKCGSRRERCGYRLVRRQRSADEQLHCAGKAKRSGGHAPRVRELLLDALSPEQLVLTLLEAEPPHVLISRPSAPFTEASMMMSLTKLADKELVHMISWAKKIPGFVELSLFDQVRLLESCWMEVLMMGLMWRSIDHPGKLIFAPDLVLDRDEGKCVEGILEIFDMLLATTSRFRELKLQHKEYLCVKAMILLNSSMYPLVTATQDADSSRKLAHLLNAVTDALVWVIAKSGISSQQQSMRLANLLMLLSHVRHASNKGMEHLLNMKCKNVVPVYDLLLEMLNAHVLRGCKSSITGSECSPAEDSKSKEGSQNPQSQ
Sequence of Thyrotropin-releasing hormone receptor (Homo sapiens) (P34981 whole entry, looked up): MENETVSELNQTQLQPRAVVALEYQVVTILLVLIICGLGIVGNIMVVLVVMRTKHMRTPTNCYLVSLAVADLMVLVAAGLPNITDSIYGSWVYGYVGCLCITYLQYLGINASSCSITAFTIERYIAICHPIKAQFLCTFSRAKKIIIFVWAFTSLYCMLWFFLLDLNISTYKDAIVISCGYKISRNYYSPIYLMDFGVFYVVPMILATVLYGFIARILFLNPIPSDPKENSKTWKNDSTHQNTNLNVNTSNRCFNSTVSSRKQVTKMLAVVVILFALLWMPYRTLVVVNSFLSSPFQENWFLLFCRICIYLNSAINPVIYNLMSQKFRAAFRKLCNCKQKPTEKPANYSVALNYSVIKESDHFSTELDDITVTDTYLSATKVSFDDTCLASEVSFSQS
Sequence of Thyrotropin receptor (Homo sapiens) (P16473 whole entry, looked up): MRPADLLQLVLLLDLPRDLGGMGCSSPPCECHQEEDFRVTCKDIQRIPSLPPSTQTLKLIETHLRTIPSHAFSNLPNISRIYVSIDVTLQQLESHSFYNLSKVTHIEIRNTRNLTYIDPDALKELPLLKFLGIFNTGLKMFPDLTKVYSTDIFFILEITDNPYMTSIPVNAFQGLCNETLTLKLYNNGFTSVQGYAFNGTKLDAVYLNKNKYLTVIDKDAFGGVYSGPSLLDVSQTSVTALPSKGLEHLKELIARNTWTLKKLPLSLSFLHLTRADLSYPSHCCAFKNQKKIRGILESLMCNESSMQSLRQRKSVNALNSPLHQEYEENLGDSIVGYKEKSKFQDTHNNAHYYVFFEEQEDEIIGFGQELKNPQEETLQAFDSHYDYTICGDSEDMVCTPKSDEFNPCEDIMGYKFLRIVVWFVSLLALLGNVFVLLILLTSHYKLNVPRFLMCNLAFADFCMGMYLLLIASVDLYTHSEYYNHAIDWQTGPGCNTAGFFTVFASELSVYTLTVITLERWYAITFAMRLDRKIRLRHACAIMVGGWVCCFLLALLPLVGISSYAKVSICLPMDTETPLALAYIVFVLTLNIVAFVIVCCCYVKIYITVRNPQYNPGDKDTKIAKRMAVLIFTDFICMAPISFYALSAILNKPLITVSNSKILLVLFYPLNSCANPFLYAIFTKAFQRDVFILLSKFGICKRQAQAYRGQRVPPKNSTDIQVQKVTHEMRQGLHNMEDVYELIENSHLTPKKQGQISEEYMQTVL
Sequence of Androgen receptor (Homo sapiens) (P10275 whole entry, looked up): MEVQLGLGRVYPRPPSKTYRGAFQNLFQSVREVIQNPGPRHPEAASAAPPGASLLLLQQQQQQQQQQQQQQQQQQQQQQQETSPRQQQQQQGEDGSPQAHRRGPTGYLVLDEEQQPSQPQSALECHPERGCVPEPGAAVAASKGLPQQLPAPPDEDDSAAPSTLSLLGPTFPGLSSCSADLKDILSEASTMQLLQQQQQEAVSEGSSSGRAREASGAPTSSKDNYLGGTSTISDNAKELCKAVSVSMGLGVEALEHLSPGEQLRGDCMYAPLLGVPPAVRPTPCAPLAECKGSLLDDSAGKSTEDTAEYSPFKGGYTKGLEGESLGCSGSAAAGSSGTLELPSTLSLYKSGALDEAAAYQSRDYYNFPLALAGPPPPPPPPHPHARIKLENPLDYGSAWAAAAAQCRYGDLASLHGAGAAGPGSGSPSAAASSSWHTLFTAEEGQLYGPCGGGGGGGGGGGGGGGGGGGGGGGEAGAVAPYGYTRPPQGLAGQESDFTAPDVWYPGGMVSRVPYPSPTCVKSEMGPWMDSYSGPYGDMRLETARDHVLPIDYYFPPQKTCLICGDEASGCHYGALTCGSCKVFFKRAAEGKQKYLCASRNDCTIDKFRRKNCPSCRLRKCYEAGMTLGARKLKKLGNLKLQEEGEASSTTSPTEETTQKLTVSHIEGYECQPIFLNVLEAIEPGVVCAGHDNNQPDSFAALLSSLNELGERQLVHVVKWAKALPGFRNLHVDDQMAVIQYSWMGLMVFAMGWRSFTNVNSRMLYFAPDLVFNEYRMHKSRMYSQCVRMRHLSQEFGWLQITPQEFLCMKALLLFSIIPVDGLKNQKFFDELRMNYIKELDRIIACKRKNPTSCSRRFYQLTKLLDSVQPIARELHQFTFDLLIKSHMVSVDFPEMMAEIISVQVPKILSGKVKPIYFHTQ

In the case of `CCCCN(CC)c1c([N+](=O)[O-])cc(C(F)(F)F)cc1[N+](=O)[O-]`, the Potency entry in experiment [1], in experiment [2], in [3], in experiment [4], in [7] and in experiment [8] was “inactive” in each case. The Potency entry in experiment [9], in experiment [10], in experiment [11], in [12], in experiment [14] and in experiment [15] was “inactive” throughout. In addition, in experiment [16], the Potency result was “inactive”. Moreover, the compound was called inactive in [5], in experiment [6] and in experiment [13].
Turning to `CC1(C)C(C=C(Cl)Cl)C1C(=O)OC(C#N)c1cccc(Oc2ccccc2)c1` (stereo unspecified), the Potency result in experiment [1], in experiment [2], in [3], in [4], in experiment [17] and in experiment [18] was “inactive” each time. Further, the Potency result in experiment [7], in experiment [9], in [12], in [14], in experiment [15] and in experiment [16] was “inactive” each time. Further, the compound was called inactive in [5], in experiment [6] and in experiment [13].
Regarding `CCOc1cc(Oc2ccc(C(F)(F)F)cc2Cl)ccc1[N+](=O)[O-]`, the Potency entry in experiment [1], in experiment [2], in experiment [3], in experiment [4], in experiment [19] and in experiment [17] was “inactive” in each case. Moreover, the Potency result in [7], in experiment [9], in experiment [12], in experiment [14], in [15] and in experiment [16] was “inactive” throughout. The call in [5], in experiment [6] and in experiment [13] was inactive. In addition, in experiment [8], the Potency is 15.5 µM (active) and 13.7 µM (active).
In the case of `Cc1ccccc1[N+](=O)[O-]`, the Potency entry in experiment [1], in experiment [2], in experiment [3], in experiment [4], in [17] and in experiment [7] was “inactive” in each case. For the same compound, the Potency entry in experiment [8], in [9], in [10], in experiment [12], in [14] and in experiment [15] was “inactive” each time. The Potency result in experiment [16] was “inactive”. Further, the compound was called inactive in experiment [5], in [6] and in experiment [13].
For the compound `CCCCOCCOP(=O)(OCCOCCCC)OCCOCCCC`, the Potency result in [1], in experiment [2], in experiment [3], in [17], in experiment [7] and in experiment [9] was “inactive” throughout. Moreover, the Potency result in experiment [12] and in experiment [16] was “inactive” throughout. In addition, the Potency in experiment [4] is 24.4 µM (active). Moreover, the compound was classed as inactive in [5], in experiment [6] and in experiment [13].
In the case of `O=[N+]([O-])c1c(Cl)c(Cl)c(Cl)c(Cl)c1Cl`, the Potency result in experiment [1], in [2], in experiment [4], in experiment [20], in experiment [19] and in experiment [17] was “inactive” in each case. In addition, the Potency entry in [18], in experiment [7], in [8], in [9], in experiment [11] and in [12] was “inactive” in each case. Besides, the Potency result in [14], in experiment [15] and in [16] was “inactive” in each case. The Potency in [3] was 60.8 µM (active) and 48.6 µM (active).
As for `O=c1oc2ccccc2c(O)c1C(CC(O)c1ccc(-c2ccc(Br)cc2)cc1)c1ccccc1` (stereo unspecified), the Potency result in experiment [1], in experiment [3], in experiment [4], in experiment [17], in experiment [18] and in experiment [7] was “inactive” throughout. For the same compound, the Potency entry in experiment [11], in experiment [12], in experiment [14], in experiment [15] and in experiment [16] was “inactive” each time. Besides, the Potency in experiment [2] was 23 µM (active).
As to `CC(C)NC(C)C`, the Potency entry in experiment [1], in [2], in [3], in experiment [4], in experiment [19] and in experiment [17] was “inactive” throughout. Also, the Potency entry in experiment [18], in experiment [7], in [8], in experiment [9], in [10] and in [12] was “inactive” in each case. The Potency entry in experiment [14], in experiment [15] and in experiment [16] was “inactive” in each case. Besides, the result in [5], in experiment [6] and in experiment [13] was inactive.
